Measured values from PubChem BioAssay (NCATS).
Values joined by “and” are separate entries in the source; they are usually repeats but may differ in a detail not shown here. Equal values may be shown once. Records with an inconclusive call do not appear. Some structures have more than one record in an assay (separate samples or runs), and their calls can disagree. Active and inactive are the calls of the source. The call rests on the fitted dose curve; in most records, active means well fitted inhibition curve with a large enough effect; inconclusive means small, poorly fitted or top-dose-only effect; inactive means flat fitted curve, though single readings scatter.

Experiments:
[1] = test system: CRL-7250; assay: Cytotoxic Profiling of Annotated Libraries Using Quantitative High-Throughput Screening (AID 1296008); settings: Five cell lines viability, CellTiter-Glo ATP luminescence, 48-72 h; max response: active compounds read low; on max response: on the % scale 0 is the no-effect control and ±100 the full control effect
Summary of the method: (§1)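 Cells exposed to compounds for 48 or 72 hr at 37 degrees Celsius. Viability read as ATP-coupled luminescence with CellTiter-Glo after 10 min at room temperature.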

[2] = test system: HEK293; assay: as above; settings: Five cell lines viability, CellTiter-Glo ATP luminescence, 48-72 h; max response: active compounds read low
Summary of the method: as §1

[3] = test system: HaCat; assay: as above; settings: Five cell lines viability, CellTiter-Glo ATP luminescence, 48-72 h; max response: active compounds read low
Summary of the method: as §1

[4] = test system: KB-3-1; assay: as above; settings: Five cell lines viability, CellTiter-Glo ATP luminescence, 48-72 h; max response: active compounds read low
Summary of the method: as §1

[5] = test system: GB4; assay: qHTS profiling for inhibitors of Plasmodium falciparum proliferation (AID 504749); settings: P. falciparum in erythrocytes, SYBR Green DNA, 72 h; series mostly up to 28.7 µM
Summary of the method: (§2)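 P. falciparum-infected erythrocytes (0.3% parasitemia, 2.5% hematocrit) incubated with compound 72 h at 37 C, 5% CO2. Parasite DNA detected by SYBR Green after lysis, overnight at room temperature; normalised to 0.29 uM artemisinin and DMSO.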

[6] = test system: HB3; assay: as above; settings: P. falciparum in erythrocytes, SYBR Green DNA, 72 h; series mostly up to 28.7 µM
Summary of the method: as §2

[7] = test system: ICS; assay: as above; settings: P. falciparum in erythrocytes, SYBR Green DNA, 72 h; series mostly up to 28.7 µM
Summary of the method: as §2

[8] = test system: JCK; assay: as above; settings: P. falciparum in erythrocytes, SYBR Green DNA, 72 h; series mostly up to 28.7 µM
Summary of the method: as §2

[9] = test system: N140; assay: as above; settings: P. falciparum in erythrocytes, SYBR Green DNA, 72 h; series mostly up to 28.7 µM
Summary of the method: as §2

[10] = test system: P93_24; assay: as above; settings: P. falciparum in erythrocytes, SYBR Green DNA, 72 h; series mostly up to 28.7 µM
Summary of the method: as §2

[11] = test system: P94_40; assay: as above; settings: P. falciparum in erythrocytes, SYBR Green DNA, 72 h; series mostly up to 28.7 µM
Summary of the method: as §2

[12] = test system: PAD; assay: as above; settings: P. falciparum in erythrocytes, SYBR Green DNA, 72 h; series mostly up to 28.7 µM
Summary of the method: as §2

[13] = test system: PC15; assay: as above; settings: P. falciparum in erythrocytes, SYBR Green DNA, 72 h; series mostly up to 28.7 µM
Summary of the method: as §2

[14] = test system: PC26; assay: as above; settings: P. falciparum in erythrocytes, SYBR Green DNA, 72 h; series mostly up to 28.7 µM
Summary of the method: as §2

[15] = test system: PC49; assay: as above; settings: P. falciparum in erythrocytes, SYBR Green DNA, 72 h; series mostly up to 28.7 µM
Summary of the method: as §2

[16] = test system: SC27B; assay: as above; settings: P. falciparum in erythrocytes, SYBR Green DNA, 72 h; series mostly up to 28.7 µM
Summary of the method: as §2

[17] = test system: TAB109; assay: as above; settings: P. falciparum in erythrocytes, SYBR Green DNA, 72 h; series mostly up to 28.7 µM
Summary of the method: as §2

[18] = test system: TAB113; assay: as above; settings: P. falciparum in erythrocytes, SYBR Green DNA, 72 h; series mostly up to 28.7 µM
Summary of the method: as §2

[19] = test system: TAB165; assay: as above; settings: P. falciparum in erythrocytes, SYBR Green DNA, 72 h; series mostly up to 28.7 µM
Summary of the method: as §2

[20] = test system: W2; assay: as above; settings: P. falciparum in erythrocytes, SYBR Green DNA, 72 h; series mostly up to 28.7 µM
Summary of the method: as §2
Further: nearly all actives have a fitted effect of over 60% in size.
Potency means the concentration at half of the fitted maximal effect.

CC(C)(C)NC(=O)[C@@H]1CN(Cc2cccnc2)CCN1C[C@@H](O)C[C@@H](Cc1ccccc1)C(=O)N[C@H]1c2ccccc2C[C@H]1O
inactive: max response [1] -1.33% and -2.61% | max response [2] 3.56% | outcome [2] | max response [3] -2.17% | outcome [3] | max response [4] 9.13%

C[C@H](CCC(=O)O)[C@H]1CC[C@H]2[C@@H]3C(=O)C[C@@H]4CC(=O)CC[C@]4(C)[C@H]3CC(=O)[C@]12C
inactive: max response [1] -5.31% | outcome [2] | outcome [3] | max response [4] -9.72%

CC1(C)O[C@@H]2C[C@H]3[C@@H]4C[C@H](F)C5=CC(=O)CC[C@]5(C)[C@H]4[C@@H](O)C[C@]3(C)[C@]2(C(=O)CO)O1
inactive: max response [1] 2.33% | outcome [2] | max response [3] -7.7% | max response [4] 28%

CCCCS(=O)(=O)N[C@@H](Cc1ccc(OCCCCC2CCNCC2)cc1)C(=O)O
inactive: max response [1] -2.86% and 2.79% | max response [2] -5.53% and -1.56% | max response [3] -0.76% | outcome [3] | max response [4] -7.62% | outcome [4]

O=C1OC2(c3ccc(O)cc3Oc3cc(O)ccc32)c2ccccc21
inactive: max response [1] -1.47% | max response [2] -1.16% | max response [3] -26.2% | max response [4] -10.5%

COc1c2occc2c(OC)c2c(=O)cc(C)oc12
inactive: Potency [5] | Potency [6] | Potency [7] | Potency [8] | Potency [9] | Potency [10] | Potency [11] | Potency [12] | Potency [13] | Potency [14] | Potency [15] | Potency [16] | Potency [17] | Potency [18] | Potency [19] | Potency [20] | outcome [1] | max response [2] -0.27% | outcome [3] | max response [4] 9.91%

CC(C)n1nc(-c2cc3cc(O)ccc3[nH]2)c2c(N)ncnc21
active: Potency [1] 376 nM and 461 nM | Potency [2] 1.33 µM and 1.46 µM | Potency [3] 23.1 µM | Potency [4] 1.3 µM

CCN(CCCCOC(=O)c1ccc(OC)c(OC)c1)C(C)Cc1ccc(OC)cc1 (stereo not given)
inactive: outcome [1] | max response [2] -15.6% | outcome [3] | max response [4] -8.65%

O=c1[nH]c(=O)n([C@H]2CCCO2)cc1F
inactive: max response [1] 4.85% and -6.48% | max response [2] 1.04% | outcome [2] | outcome [3] | max response [4] 8.54%

CC(=O)OCC(=O)[C@@]1(O)[C@H](C)C[C@H]2[C@@H]3CCC4=CC(=O)C=C[C@]4(C)[C@@]3(F)[C@@H](O)C[C@@]21C
inactive: max response [1] 0.495% and 1.45% | max response [2] -2.05% | outcome [2] | max response [3] -3.13% and -0.939% | max response [4] 31.1% and 2.64% | outcome [4]

OC[C@H]1O[C@H](O[C@]2(CCl)O[C@H](CCl)[C@@H](O)[C@@H]2O)[C@H](O)[C@@H](O)[C@H]1Cl
inactive: outcome [1] | max response [2] -9.55% | outcome [2] | max response [3] -7.79% and -6.26% | outcome [4]

CC(=O)N(O)CCCCCNC(=O)CCC(=O)N(O)CCCCCNC(=O)CCC(=O)N(O)CCCCCN
active: Potency [8] 10 µM | Potency [1] 2.99 µM | Potency [2] 52.4 nM and 9.44 µM | Potency [3] 1.32 µM
inactive: Potency [5] | Potency [6] | Potency [7] | Potency [9] | Potency [10] | Potency [11] | Potency [12] | Potency [13] | Potency [14] | Potency [16] | Potency [17] | Potency [18] | Potency [19] | Potency [20] | max response [3] -20.9% | max response [4] 1.85%

Cc1cc2c(cc1CC(=O)c1sccc1S(=O)(=O)Nc1onc(C)c1Cl)OCO2
inactive: max response [1] -5.35% and 2.32% | outcome [2] | max response [3] -2.94% | outcome [3] | max response [4] 9.67%

CC1(C)OC[C@@H](COC(=O)CCc2ccc(OC[C@@H](O)CNCCNC(=O)N3CCOCC3)cc2)O1
inactive: outcome [1] | outcome [2] | max response [3] 3.95% | max response [4] -12.4% and -13.1%

NC[C@H]1O[C@H](O[C@H]2[C@H](O[C@@H]3O[C@H](CO)[C@@H](O)[C@H]3O)C(O)[C@H](N)C[C@@H]2N)[C@H](N)[C@@H](O)[C@@H]1O (stereo not given in full)
inactive: max response [1] -0.227% | max response [2] 0.11% | max response [3] -0.678% | max response [4] -2.19%

CN1CCN(C(c2ccccc2)c2ccccc2)CC1
inactive: Potency [6] | Potency [7] | Potency [8] | Potency [12] | Potency [13] | Potency [15] | Potency [16] | Potency [17] | Potency [18] | Potency [19] | max response [1] 1.17% and 3.11% | max response [2] -9.52% | max response [3] -15.7% | outcome [3] | max response [4] -11.4% and 1.83%
active: Potency [20] 2.56 µM

Cc1ccc(Nc2c(F)cccc2Cl)c(CC(=O)O)c1
inactive: outcome [1] | max response [2] 2.42% | outcome [3] | max response [4] -12.9% and 2.03%

C[n+]1c2cc(N)ccc2cc2ccc(N)cc21 (tested in a mixture with another compound)
active: Potency [1] 6.68 µM | Potency [2] 3.35 µM

CC1(C)O[C@@H]2[C@@H](CO[C@@]3(COS(N)(=O)=O)OC(C)(C)O[C@@H]23)O1
inactive: max response [1] -9.34% | outcome [2] | outcome [3] | max response [4] 12.1%

CCCCC(=O)O[C@]1(C(=O)CO)CC[C@H]2[C@@H]3CCC4=CC(=O)CC[C@]4(C)[C@H]3[C@@H](O)C[C@@]21C
inactive: outcome [1] | max response [2] 3.34% | outcome [3] | max response [4] -2.52%

CCOc1ccc(NC(=O)CC(C)O)cc1 (stereo not given)
inactive: Potency [5] | Potency [6] | Potency [7] | Potency [8] | Potency [9] | Potency [10] | Potency [11] | Potency [12] | Potency [13] | Potency [14] | Potency [15] | Potency [16] | Potency [17] | Potency [18] | Potency [19] | max response [1] -0.463% | max response [2] 2.44% | max response [3] -5.23% | max response [4] -22.8%

Cc1onc(-c2c(Cl)cccc2Cl)c1C(=O)N[C@@H]1C(=O)N2[C@@H]1SC(C)(C)[C@@H]2C(=O)O
inactive: max response [1] -3.36% and -1.59% | max response [2] -5.63% | outcome [2] | max response [3] -4.29% | max response [4] -7.64% and 7.08%
